Most compounds without a hit are left out; they make up all but 5.5% or so of the library.
RORg inh: qHTS for inhibitors of ROR gamma transcriptional activity; Potency, µM (series often up to 53.6 µM), for inactives: top-dose activity change, negative = inhibition, most hits filed as inhibitors; 5.4% of 310,000 active; Nuclear receptor ROR-gamma (Mus musculus), P51450; Drosophila S2 Gal4-RORgamma UAS-luciferase reporter, 20 h; AID 2551, 2010; note: % is set by controls: 0 for no effect and ±100 for the full control effect; nearly all actives have a fitted effect of over 60% in size
Target sequence (P51450 whole entry, looked up, the tested form may be a part): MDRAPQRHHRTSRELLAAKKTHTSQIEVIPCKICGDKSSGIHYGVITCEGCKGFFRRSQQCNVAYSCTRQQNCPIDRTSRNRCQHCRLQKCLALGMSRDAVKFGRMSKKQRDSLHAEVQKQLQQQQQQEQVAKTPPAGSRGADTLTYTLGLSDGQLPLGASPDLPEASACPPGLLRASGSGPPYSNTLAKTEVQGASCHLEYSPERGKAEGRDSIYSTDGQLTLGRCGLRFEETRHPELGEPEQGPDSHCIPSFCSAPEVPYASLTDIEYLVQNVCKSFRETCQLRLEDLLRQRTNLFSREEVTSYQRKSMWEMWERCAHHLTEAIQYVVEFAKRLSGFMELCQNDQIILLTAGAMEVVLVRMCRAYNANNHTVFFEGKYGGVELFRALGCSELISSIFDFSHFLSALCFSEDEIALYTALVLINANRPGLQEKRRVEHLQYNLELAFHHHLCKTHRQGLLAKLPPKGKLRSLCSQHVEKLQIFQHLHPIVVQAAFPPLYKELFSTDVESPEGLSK
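Stably transfected Drosophila Schneider cells are the test system, with ROR gamma fused to Gal4 and luciferase under UAS control; luminescence is read after 20 hr of 700 uM copper sulfate induction at ambient temperature.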
Integrin act MD: qHTS for Activators of Integrin-Mediated Alleviation for Muscular Dystrophy | alpha7betagal myoblasts, beta-gal FDG fluorescence, 48 h | Potency, µM (series often up to 38.3 µM), without a hit: at the top dose activation, usual class: activators | 0.064% of 350,000 active | AID 624291, 2012;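 note: 100% = response of the positive control SU9516; nearly all actives have a fitted effect of over 60% in size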
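Alpha7betagal+/- myoblasts (passage 13) were plated 16-24 hr, then exposed to compounds (1:260 dilution of DMSO stock) for 48 hours at 37C. After MPER lysis, β-galactosidase reporter activity was read as FDG fluorescence (ex 480/em 540) after 30 minutes.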
BCR signal inh: qHTS Assay to Find Inhibitors of Chronic Active B-Cell Receptor Signaling. 0.05% of 340,000 active. Potency, µM (titrated, usually from 46.1 µM), for inactives: top-dose activity change, negative = inhibition, most hits filed as inhibitors. ABC-DLBCL IkBa-CBG/CBR reporter, luminescence ratio, 4 h. AID 493014, 2011; active = well fitted inhibition curve with a large enough effect in the signal ratio, with a control signal flat, not every such curve was filed as active; inconclusive = small, poorly fitted or top-dose-only effect, or effect the other way, or a change in a side signal; the % refers to the signal ratio;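 note: plate controls were basal doxycycline-induced cells for no effect and cells given 10 µM MG132 for full effect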
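TMD8 human ABC-DLBCL cells with doxycycline-inducible IκBα–green luciferase fusion and unfused red luciferase, in 0.5% FBS medium; compounds up to 46 uM, 4 h at 37C. Green/red luminescence ratio, filter-overlap corrected, fitted to concentration-response curves.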
Mito fusion yeast: qHTS Assay for Small Molecule Inhibitors of Mitochondrial Division or Activators of Mitochondrial Fusion; Potency, µM (top dose mostly 46.1 µM), for the others: at the top dose growth rescue (activation), hits mostly activators; 0.23% of 320,000 active; S. cerevisiae fusion-defective mutant growth rescue, CellTiterGlo 48 h; note: % of control where 0% means no effect; nearly all actives have a fitted effect of over 45% in size
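Temperature-sensitive fusion-defective S. cerevisiae (e.g. fzo1-1, mgm1-5) were grown with compound in YPEG medium (3% ethanol, 3% glycerol) for 48 hours at 37C. Growth rescue was measured as viability by CellTiterGlo luminescence after 10 minutes at ambient.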
VP16 counter: VP16 counterscreen qHTS for inhibitors of ROR gamma transcriptional activity; Drosophila S2 Gal4-VP16 UAS-luciferase, luminescence, 20 h; Potency, µM (doses to about 53.6 µM), without a hit: top-dose activity, negative = inhibition, actives largely listed as inhibitors; 3.5% of 310,000 active; AID 2546, 2010;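 note: Gal4-VP16 expression switched on by copper sulfate through the metallothionein promoter; % is set by controls: 0 for no effect and ±100 for the full control effect; nearly all actives have a fitted effect of over 50% in size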
uPA surface inh: qHTS for Inhibitors of Cell Surface uPA Generation. cell surface uPA generation assay, qHTS. Potency, µM (series often up to 38.3 µM), without a hit: at the top dose activity change, negative = inhibition, actives largely listed as inhibitors. 0.31% of 330,000 active. AID 540303, 2011; active = well fitted inhibition curve with a large enough effect; inconclusive = small, poorly fitted or top-dose-only effect; inactive = no such curve, though single readings can be large or run the other way; tested in mouse RAW 264.7 cells; note: % is set by controls: 0 for no effect and ±100 for the full control effect; nearly all actives have a fitted effect of over 55% in size
* marks the source's active call; other numbers are inactive results; ! = not active in a repeat; [ ] = another dose, or the depositor's remark. Unless noted, calls come from the whole dose curve; as a rule, active = well fitted curve in the direction sought with a large enough effect; inconclusive = small, poorly fitted or top-dose-only effect, or another doubt; inactive = no such curve, though single readings can be large; an effect the other way counts as inactive or inconclusive. Potency is the fitted concentration of half-maximal effect.

What do the screens show for `c1csc(CNc2nc(-c3ccoc3)nc3ccccc23)c1`?
RORg inh: inconclusive; VP16 counter: 6%

What do the screens show for `O=S(=O)(NCc1ccccc1)c1ccc(Br)c2nsnc12`?
RORg inh: 17%; Integrin act MD: -12%; BCR signal inh: 8%; Mito fusion yeast: 4%; VP16 counter: 2%; uPA surface inh: 2%

How did CCC(=O)Nc1nc2ccccc2n1CCN1CCOCC1 do in these assays?
RORg inh: 14µM*; Integrin act MD: 17%; BCR signal inh: -2%; Mito fusion yeast: -3%; VP16 counter: inconclusive; uPA surface inh: -1%

What do the screens show for `CC(C)Oc1ccc(C(=O)NC(=S)Nc2ccc(CN3CCOCC3)cc2)cc1`?
RORg inh: 7.1µM*; Integrin act MD: -17%; BCR signal inh: 3%; Mito fusion yeast: -2%; VP16 counter: 13µM*; uPA surface inh: 4%

Results for O=C(Nc1nccs1)C(NS(=O)(=O)c1ccc(Br)s1)c1ccccc1 (stereo not given) ?
RORg inh: 11µM*; Integrin act MD: 2%; BCR signal inh: inconclusive; Mito fusion yeast: 2%; VP16 counter: inconclusive; uPA surface inh: 1%

How did Cc1ccc(Nc2nnc(C(C)(C)C)c(=O)n2N)cc1 do in these assays?
RORg inh: inconclusive; Integrin act MD: 17%; BCR signal inh: 1%; Mito fusion yeast: 3%; VP16 counter: 29%; uPA surface inh: -3%

How did CCC(C)(C)C1CCC2(CC1)NC(=O)N(CC(=O)NCCc1c[nH]c3ccccc13)C2=O (stereo not given) do in these assays?
Integrin act MD: 15%; BCR signal inh: 3%; Mito fusion yeast: 0%; uPA surface inh: 8%

How did COc1ccc2nc(C)cc(N/N=C/c3ccccc3)c2c1 do in these assays?
Integrin act MD: -54%; BCR signal inh: inconclusive; Mito fusion yeast: -1%; uPA surface inh: -16%

What do the screens show for `C/C(=N/NC(=O)c1ccccn1)c1ccco1`?
RORg inh: 10µM*; Integrin act MD: -3%; BCR signal inh: inconclusive; Mito fusion yeast: -1%; VP16 counter: inconclusive; uPA surface inh: inconclusive

Results for Cc1ccc2c(=O)c3ccccc3n(CCCN)c2c1C ?
RORg inh: 11µM*!; VP16 counter: 16µM*!

Results for COc1ccc([N+](=O)[O-])cc1NC(=S)NC(=O)C(C)(C)C ?
RORg inh: inconclusive; Integrin act MD: 15%; BCR signal inh: -1%; Mito fusion yeast: 3%; VP16 counter: -16%; uPA surface inh: -2%

Results for CCc1ccc(S(=O)(=O)/N=C2/C=C(Sc3ncn[nH]3)C(=O)c3ccccc32)cc1 ?
RORg inh: 13µM*; Integrin act MD: -54%; BCR signal inh: inconclusive; Mito fusion yeast: -19%; VP16 counter: 6.3µM*; uPA surface inh: -14%

Results for C/C(=N\N(Cc1ccccc1)c1ccccc1)c1ccncc1 ?
RORg inh: 6%; Integrin act MD: 21%; BCR signal inh: -2%; Mito fusion yeast: 1%; VP16 counter: 2%; uPA surface inh: 8%

How did Cc1cc(Cl)cc(C)c1OCCCCCn1ccnc1 do in these assays?
RORg inh: inconclusive; Integrin act MD: -16%; BCR signal inh: -1%; Mito fusion yeast: -7%; VP16 counter: 18µM*; uPA surface inh: 0%

Results for COc1ccnc(CSC(N)=Nc2cccc(C(F)(F)F)c2)c1 ?
RORg inh: 6.3µM*; Integrin act MD: -41%; BCR signal inh: inconclusive; Mito fusion yeast: inconclusive; VP16 counter: 13µM*; uPA surface inh: 4%

How did Cc1ccc(/C=N/NC(=O)c2nnn(-c3nonc3N)c2C(C)C)s1 do in these assays?
RORg inh: 2.2µM*; Integrin act MD: -12%; BCR signal inh: 3%; Mito fusion yeast: 0%; VP16 counter: 7.1µM*; uPA surface inh: 12%

What do the screens show for `CC(N)=NCCCC[C@H](N)C(=O)O`?
RORg inh: 6%; VP16 counter: -20%

What do the screens show for `NC(N)=NCCC[C@@H](N)C(=O)NCC(=O)N[C@@H](CC(=O)O)C(=O)N[C@@H](Cc1c[nH]c2ccccc12)C(=O)O`?
RORg inh: 28%; VP16 counter: 2%

What do the screens show for `CSc1cccc(NC(=S)N(CCC(C)C)C2CCN(C(C)=O)CC2)c1`?
RORg inh: inconclusive; Integrin act MD: 11%; BCR signal inh: inconclusive; Mito fusion yeast: 3%; VP16 counter: 8%; uPA surface inh: -4%

Results for O=c1[nH]c(Cc2ccccn2)nc2scc(-c3ccc(Cl)cc3)c12 ?
RORg inh: 5.6µM*; Integrin act MD: 36%; BCR signal inh: 1%; Mito fusion yeast: 1%; VP16 counter: inconclusive; uPA surface inh: -1%

How did CC1CCCC(NC(=O)CCCn2c(=S)[nH]c3ccccc3c2=O)C1C (stereo not given) do in these assays?
RORg inh: 10µM*; Integrin act MD: 10%; BCR signal inh: -7%; Mito fusion yeast: -10%; VP16 counter: -10%[10 µM]; uPA surface inh: 5%

What do the screens show for `CNC(=S)NCCc1c[nH]c2ccc(OC)cc12`?
RORg inh: -4%; Integrin act MD: 8%; BCR signal inh: -2%; Mito fusion yeast: 1%; VP16 counter: -3%[10 µM]; uPA surface inh: -3%

What do the screens show for `CCN(CC)C(=S)NC(=O)C12CC3CC(CC(C3)C1)C2`?
RORg inh: 2.5µM*; Integrin act MD: -19%; BCR signal inh: 2%; Mito fusion yeast: -3%; VP16 counter: 5µM*; uPA surface inh: 2%

What do the screens show for `CCCC/C(O)=C/c1nc2ccccc2[nH]c1=O`?
RORg inh: inconclusive; Integrin act MD: 14%; BCR signal inh: 15µM*; Mito fusion yeast: 8%; VP16 counter: 2%; uPA surface inh: 2%

Results for COc1ccc(Nc2nc(C)c(-c3ccccc3)s2)cc1 ?
RORg inh: 11µM*; Integrin act MD: 9%; BCR signal inh: inconclusive; Mito fusion yeast: -1%; VP16 counter: inconclusive; uPA surface inh: 1%

How did COc1ccc(CC(=O)NCc2n[nH]c(=S)n2-c2ccc(F)cc2)cc1 do in these assays?
RORg inh: -14%; Integrin act MD: 9%; BCR signal inh: 5%; Mito fusion yeast: 2%; VP16 counter: 3%; uPA surface inh: 8%

How did COC(=O)N1C(C)=Cc2ccccc2C1CC(C)=O (stereo not given) do in these assays?
RORg inh: -6%; VP16 counter: 1%

Results for CC(/C=C/c1ccc(C)o1)=C\C(=O)O ?
RORg inh: 20µM*; Integrin act MD: 24%; BCR signal inh: 15%; Mito fusion yeast: 5%; VP16 counter: inconclusive; uPA surface inh: -23%

Bioassay records deposited in PubChem BioAssay by National Center for Advancing Translational Sciences (NCATS).
